The campaign covered roughly 340,000 compounds. About 2,300 (0.68%) were called active. Cut-off read from the data, not from the text of the source: active = growth rescue above about 28% (passing the limit was not always enough); inconclusive = no clear call, values can overlap the other calls. Only a selection was taken, and actives are over-represented in it overall.

The assay can be described thus: rescue of yeast from PfHsp40 toxicity, primary screen, S. cerevisiae, ATP luminescence (AID 504582).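 Note: yeast W303a lacking pdr1 and pdr3 grown in galactose medium; growth measured after three days at 30 °C.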 The conditions noted are these: S. cerevisiae expressing PfHsp40, growth rescue, at 12.5 µM, hits give high values.
With `Cc1ccccc1NCC(=O)N/N=C\c1ccc([N+](=O)[O-])s1`, the growth rescue is 406% (active). `COc1ccc(CCNS(=O)(=O)c2cccc3cccnc23)cc1OC`: the growth rescue is 0.122% (inactive). The value for `CC(C)(C)c1ccc(Oc2ccc(N)cc2)cc1` was 346% (active); that for `O=C1NC2(CCCCCC2)C(=O)N1CCS(=O)(=O)Oc1ccccc1` was 0.283% (inactive).

On to `COc1ccc(NC(=O)C/C(C)=N/NC(=O)c2cnccn2)cc1Cl`, for which the growth rescue was -1.24% (inactive). Regarding `O=C(COc1ccccc1[N+](=O)[O-])N/N=C/c1ccc[nH]1`, the growth rescue is -1% (inactive). On to `COc1ccc(C(=O)NC(=S)NC2CCCCC2)cc1`, for which the growth rescue is 0.972% (inactive). For `CC(=O)N(OCc1ccc(OC(C)C)c(Cl)c1)C(C)=O`, the growth rescue was -0.894% (inactive). In the case of `CC(=O)c1cc(NC(=O)c2ccccc2)c(=O)oc1/C=C/N(C)C`, the growth rescue was 1.15% (inactive).

Take `COc1ccc(OC)c(NC(=O)c2ccc3c(c2)C(=O)N(c2ccc(OC(C)=O)cc2)C3=O)c1`: the growth rescue was -0.414% (inactive). With `Cc1cc(C(=O)NCCc2ccc(Cl)cc2)c(C)o1`, the growth rescue was 52.1% (active).

Regarding `Oc1ccc(-c2nnc(Nc3ccccc3)c3ccccc23)cc1`, the growth rescue was -0.3% (inactive).

For `CC(C)(C)NC(=O)C(c1ccc(Cl)cc1)N(CCO)C(=O)c1snc(C(N)=O)c1N` (configuration not stated), the growth rescue was -0.519% (inactive). In the case of `c1ccc(-c2nccc(-c3ccc(-n4cnc5ccccc54)cc3)n2)nc1`, the growth rescue was 3.45% (inactive). As for `CCn1cnc2scc(-c3ccc(C)c(C)c3)c2c1=O`, the growth rescue was 1.65% (inactive). In the case of `COc1ccc(C(=O)Nc2sc(C)c(C)c2CN2CCOCC2)cc1`, the growth rescue was 0.992% (inactive).

In the case of `N#Cc1c(C(F)(F)F)cc(-c2cccs2)nc1N1CCCCC1`, the growth rescue is -0.0675% (inactive). In the case of `CC(=NCc1ccco1)c1c(C(F)(F)F)[nH]n(-c2nc3ccccc3s2)c1=O`, the growth rescue was -0.486% (inactive).

As for `N#CCc1ccc(NC(=O)c2ccccc2C(=O)Nc2ccc(CC#N)cc2)cc1`, the growth rescue was -0.068% (inactive). For the compound `COC(=O)c1cc2occc2n1Cc1nc(-c2ccccc2C)oc1C`, the growth rescue was 1.43% (inactive). As for `O=C(COc1ccccc1F)Nc1nc(-c2ccccn2)cs1`, the growth rescue is 398% (active). Turning to `CSc1sc(C(=O)NC(=O)NCc2cccnc2)c(C)c1-c1ccon1`, the growth rescue was -0.426% (inactive). Regarding `COc1ccc2[nH]c(C(=O)N3CCN(C)CC3)c(C)c2c1`, the growth rescue was -0.899% (inactive).

On to `O=S(=O)(NCCc1ccccc1)c1ccccc1`, for which the growth rescue was -1.03% (inactive). As for `CCC(O)CNc1nc(-n2nc(C)cc2C)nc2sc3c(c12)CC(C)(C)OC3` (configuration not stated), the growth rescue was 0.423% (inactive). As for `COc1cccc(NC(=S)N(Cc2ccc(C)cc2)Cc2ccccn2)c1`, the growth rescue was 1.55% (inactive). Regarding `Cc1ccc(C(NC(=O)N2CCCC2)C(Cl)(Cl)Cl)cc1F` (configuration not stated), the growth rescue is -0.492% (inactive). As to `CCOC(=O)c1ccc(N2C(=O)CC(N3CCN(C(=O)c4ccccc4)CC3)C2=O)cc1` (configuration not stated), the growth rescue is 53.1% (active). In the case of `CC(C)(CNC(=O)c1ccc(Cl)c(S(=O)(=O)N2CCc3ccccc3C2)c1)N1CCOCC1`, the growth rescue was -1.18% (inactive). `COc1ccc(N(C)S(=O)(=O)c2ccc3c(c2)CC(C)N3C(=O)C2CC2)c(OC)c1` (configuration not stated): the growth rescue was 2.19% (inactive).

For the compound `Cc1ccccc1-c1n[nH]c(=S)n1/N=C/c1ccc(-c2ccccc2Br)o1`, the growth rescue was 0.454% (inactive).

Turning to `COc1ccc(OC)c(C(=O)c2ccc(C(=O)N3CCN(Cc4csc(C)n4)CC3)cc2)c1`, the growth rescue is -1.18% (inactive). With `COc1cccc(/C=N/Nc2ncc(C(F)(F)F)cc2Cl)c1O`, the growth rescue was 233% (active). As for `O=C(Nc1ccccc1C(=O)O)c1cc(S(=O)(=O)N2CCCCC2)cs1`, the growth rescue was 0.561% (inactive).

As for `COc1ccc(OC(C)C(=O)Nc2cccnc2)cc1` (configuration not stated), the growth rescue is -0.665% (inactive). On to `CC1(C)C2CCC1(C)C(OC(=O)c1ccc(O)cc1)C2` (configuration not stated), for which the growth rescue is 518% (active). As to `CCOc1ccccc1NC(=O)C1CCCN(S(=O)(=O)c2ccccc2)C1` (configuration not stated), the growth rescue is 0.502% (inactive). For `O=C(/C=C/c1cccc([N+](=O)[O-])c1)OCC(=O)N1CCOCC1`, the growth rescue is -0.951% (inactive). Turning to `Cc1ccccc1OCC(=O)Nc1ccc(N2CCN(C(=O)C(C)C)CC2)c(Cl)c1`, the growth rescue is 48.8% (active). For `CCCCn1nc(C(=O)Nc2cccc(C(=O)NC3CC3)c2)c2ccccc2c1=O` the value was 1.46% (inactive). The value for `COC(=O)Cc1ccc(NC(=S)NCc2ccco2)cc1` was -0.043% (inactive). Regarding `NS(=O)(=O)c1ccc(CNC(=S)NC(=O)c2ccco2)cc1`, the growth rescue is 0.284% (inactive).

As to `O=C(CSC1CC(=O)N(CCc2ccccc2)C1=O)Nc1ccc(Cl)cc1` (configuration not stated), the growth rescue is 0.11% (inactive).

For `Cc1no[n+]([O-])c1COc1ccccc1/C=C1\NC(=S)NC1=O`, the growth rescue was 0.211% (inactive). For `O=C(CN1C(=O)NC2(CCCC2)C1=O)Nc1ccc(F)c(F)c1F` the value was -0.549% (inactive); for `O=C(NCCCCO)C(F)(F)C(F)(F)C(F)(F)C(=O)NCCCCO`, -1.94% (inactive). `O=C(NCCC1=CCCCC1)c1ccc(-n2cncn2)cc1`: the growth rescue is 0.575% (inactive). In the case of `O=C(CCc1nc2sc3c(c2c(=O)[nH]1)CCCC3)NCC(=O)Nc1ccccc1Br`, the growth rescue is -1.97% (inactive). As for `COc1ccccc1C(=O)NN1C(=O)C2C3C=CC(O3)C2C1=O` (configuration not stated), the growth rescue was 0.742% (inactive). As for `CNC(=S)N1CCC(NC(=O)C(Cc2ccc(F)cc2)NC(C)=O)CC1` (configuration not stated), the growth rescue is -1.81% (inactive). For `O=C(NNC(=O)c1ccccc1O)c1ccccc1O` the value was 68% (active); for `CC(C)C[C@@H](N)c1nnc(SCC(=O)c2ccc(Cl)cc2)o1`, -0.522% (inactive); for `COc1ccc(CS(=O)/C(Cl)=C(/Cl)C(=O)Nc2ccc(OC)nc2)cc1` (configuration not stated), 81.6% (active). Turning to `CC[C@]1(O)C[C@@H]2CN(CCc3c([nH]c4ccccc34)[C@@](C(=O)OC)(c3cc4c(cc3OC)N(C)[C@H]3[C@@](O)(C(=O)OC)[C@H](OC(C)=O)[C@]5(CC)C=CCN6CC[C@]43[C@@H]65)C2)C1`, the growth rescue was -2.2% (inactive). As to `COc1ccc(NC(=O)CSc2nc3ccccc3c(=O)n2C)cc1`, the growth rescue was -2.46% (inactive). Take `Cc1cccc(NC(=O)c2ccc(S(=O)(=O)N(C)c3ccccc3)cc2)n1`: the growth rescue is -1.12% (inactive). `CN(c1ccc(C(=O)NCCC2=CCCCC2)cc1)S(C)(=O)=O`: the growth rescue was -0.452% (inactive). On to `O=C(O)CN1c2cccc3cccc(c23)S1(=O)=O`, for which the growth rescue is 0.021% (inactive). Regarding `COc1ccc(CNC(=O)COC(=O)C2=Cc3ccccc3OC2)cc1`, the growth rescue was 0.075% (inactive). For `O=C(NCc1ccco1)C1CCCN(S(=O)(=O)c2cnc[nH]2)C1` (configuration not stated) the value was 0.411% (inactive). As to `O=C(NCC1COc2ccccc2O1)C1(c2ccccc2)CCCC1` (configuration not stated), the growth rescue is 2.05% (inactive). In the case of `C#CCNc1nc(C(C)C)nc2c1nnn2Cc1ccccc1F`, the growth rescue is -0.851% (inactive). For the compound `CCN(/N=C/c1ccc(N(C)C)cc1)c1nc2ccccc2[nH]1`, the growth rescue is 0.687% (inactive). For the compound `CC/C(=N\NC(=O)c1ccccc1O)c1c(O)n(Cc2ccccc2)c(=O)[nH]c1=O`, the growth rescue was 44.8% (active). As to `COc1ccc(NS(=O)(=O)c2ccc(NC(=S)NC(=O)/C=C/c3ccc(C)cc3)cc2)nn1`, the growth rescue is -1.55% (inactive). Take `CCCCn1c(SCC(=O)N2CCOCC2)nc2c1c(=O)n(C)c(=O)n2C`: the growth rescue is -0.611% (inactive).

With `Cc1ccc2c(C)c(C(=O)N(C)CCC3CCCCO3)oc2c1C` (configuration not stated), the growth rescue was 15.7% (inactive). Turning to `Oc1ccc(Br)cc1/C=N/Nc1ccccn1`, the growth rescue was 246% (active). With `CCCCOC(=O)c1ccc(N2C(=O)CC(N3CCN(C/C=C/c4ccccc4)CC3)C2=O)cc1` (configuration not stated), the growth rescue is 0.282% (inactive). As for `COC(=O)C1CCCCN1C(=O)c1ccc(OC2CCN(C(C)=O)CC2)c(OC)c1` (configuration not stated), the growth rescue is 1.77% (inactive).

As for `Cc1cc(C(=O)NCCc2ccc(Cl)cc2)n(-c2ccccc2)n1`, the growth rescue is 0.0165% (inactive). Turning to `O=C(O)c1c(NC(=O)N2CCCC2)sc2c1CCCC2`, the growth rescue is 232% (active).

Values taken from PubChem BioAssay AID504582 (Broad Institute, 2011).
